Tau ThT inhib = qHTS for Inhibitors of Tau Fibril Formation, Thioflavin T Binding | Potency, µM (highest dose often 57.4 µM), hits mostly inhibitors | recombinant tau K18 P301L, heparin-induced fibrillization, ThT fluorescence | 270,000 tested, 2.1% active | AID 1460, 2008; note: nearly all actives have a fitted effect of over 55% in size
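Tau K18 P301L fragment (15 uM unlabeled plus 0.24 uM Alexa 594-labeled) in 100 mM sodium acetate pH 7 with compound, fibrillization induced by 20 uM heparin for 6 hr at 37 C. Thioflavin T (30 uM) added, fluorescence read after 1 hr (ex 450, em 510 nm).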
Tau fluor cs = Counterscreen qHTS for Inhibitors of Tau Fibril Formation, Fluorescence Polarization; AID 1463, 2008; Potency, µM (series often up to 57.7 µM); 280,000 tested, 0.93% active; tau K18 P301L (four-repeat tau fragment) Alexa594 fluorescence, heparin fibrillization; note: nearly all actives have a fitted effect of over 55% in size
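Human K18 P301L tau (15 uM unlabeled plus 0.24 uM Alexa 594-labeled, final) in 100 mM sodium acetate pH 7 was mixed with compound and 20 uM heparin and incubated 6 hr at 37 C.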
Tau fibril FP = qHTS for Inhibitors of Tau Fibril Formation, Fluorescence Polarization | Potency, µM (doses to about 57.7 µM), hits mostly inhibitors | 280,000 tested, 0.39% active | K18 P301L tau heparin fibrillization, Alexa594 FP, 6 h | Microtubule-associated protein tau (Homo sapiens), P10636; note: nearly all actives have a fitted effect of over 55% in size
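Steps: dispense K18 P301L tau (15 uM plus 0.24 uM Alexa 594 tracer, final) in pH 7 sodium acetate; add compound; add heparin (20 uM final); incubate 6 hr, 37 C; add ThT (30 uM final); after 1 hr ambient, read FP.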
TRb SRC2 PPI = qHTS for Inhibitors of the Interaction of Thyroid Hormone Receptor and Steroid Receptor Coregulator 2; TRbeta-SRC2 peptide binding, fluorescence polarization; receptor liganded with 1 µM T3; AID 1469, 2008; 280,000 tested, 0.065% active; Potency, µM (series often up to 106 µM), most hits filed as inhibitors; Thyroid hormone receptor beta (Homo sapiens), P10828; note: nearly all actives have a fitted effect of over 50% in size
Target sequence (P10828 whole entry, looked up): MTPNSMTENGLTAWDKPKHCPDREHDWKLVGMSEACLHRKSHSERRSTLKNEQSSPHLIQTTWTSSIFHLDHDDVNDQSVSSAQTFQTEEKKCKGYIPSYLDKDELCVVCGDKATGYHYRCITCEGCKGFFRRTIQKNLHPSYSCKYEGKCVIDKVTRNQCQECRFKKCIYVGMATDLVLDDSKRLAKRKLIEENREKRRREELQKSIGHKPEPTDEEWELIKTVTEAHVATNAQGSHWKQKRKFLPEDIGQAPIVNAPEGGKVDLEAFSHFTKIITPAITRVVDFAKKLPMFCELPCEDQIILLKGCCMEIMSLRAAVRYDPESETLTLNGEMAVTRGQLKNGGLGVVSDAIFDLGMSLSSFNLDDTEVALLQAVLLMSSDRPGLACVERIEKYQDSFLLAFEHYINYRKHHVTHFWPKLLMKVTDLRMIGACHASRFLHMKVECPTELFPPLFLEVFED
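Compounds were added to 0.6 uM TRb ligand-binding domain and 20 nM Texas Red-labeled SRC2 peptide in Tris buffer containing 1 uM T3, incubated 5 hr at ambient temperature, then read by fluorescence polarization.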
TR SRC2 fluor cs = Total Fluorescence Counterscreen for Inhibitors of the Interaction of Thyroid Hormone Receptor and Steroid Receptor Coregulator 2; TRb/SRC2 Texas Red total fluorescence interference; Potency, µM (series often up to 106 µM); 280,000 tested, 0.29% active; active = well fitted curve in either direction with a large enough effect; inconclusive = small, poorly fitted or top-dose-only effect
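Flags fluorescent or light-absorbing compounds by total fluorescence, S + 2P, at 555 nm excitation and 632 nm emission. Mixture: 20 nM Texas Red SRC2 peptide, 0.6 uM human TRb LBD, 1 uM T3, 5% DMSO; compound exposure 5 h at ambient temperature.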
Hits are given with their value; - = inactive; ? = inconclusive; . = not tested or not shown; [ ] = dose if it differs, or a comment. Hits are enriched below; roughly 3% of the tested compounds scored in any of these assays. Unless noted, calls come from the whole dose curve; as a rule, active = well fitted curve in the direction sought with a large enough effect; inconclusive = small, poorly fitted or top-dose-only effect, or another doubt; inactive = no such curve, though single readings can be large; an effect the other way counts as inactive or inconclusive.

SMILES | Tau ThT inhib | Tau fluor cs | Tau fibril FP | TRb SRC2 PPI | TR SRC2 fluor cs
CCOC(=O)C1=C(C)Nc2sc(C(=O)c3ccc(OC)cc3)c(N)c2C1c1ccc(C(=O)OC)cc1 (stereo not given) | - | 5µM[quencher] | - | - | -
COC(=O)CCn1cnc2onc(-c3cc(F)cc(F)c3)c2c1=O | - | - | - | - | -
O=C(NCCc1c[nH]c2ccccc12)C1CCC(Cn2c(=S)[nH]c3ccccc3c2=O)CC1 (stereo not given) | ? | 4µM[quencher] | - | - | -
Cc1cc(N)n2ncc(-c3ccc(F)cc3)c2n1 | ? | ? | ? | - | -
O=C(/C=C/c1ccc(O)c(O)c1)O[C@H](Cc1ccc(O)c(O)c1)C(=O)O | 13µM | 14µM[quencher] | ? | ? | 25µM[quencher]
O=C(Nc1ccc(N2CCOCC2)cc1)Nc1ccc2nc(-c3ccco3)c(-c3ccco3)nc2c1 | - | - | - | - | -
CC1=C(c2ccc(C)cc2)S(=O)(=O)NC1=NCCCN1CCN(c2ccccc2F)CC1 | - | - | - | - | -
CCOCCOCCOCCO | . | . | . | - | -
COc1cc(/C=C2\CC/C(=C\c3cc(OC)c(O)c(OC)c3)C2=O)cc(OC)c1O | 6.3µM | 14µM[quencher] | ? | - | -
COc1cc(/C=C2/S/C(=N/S(=O)(=O)c3ccccc3)NC2=O)c([N+](=O)[O-])cc1OC | 16µM | ? | ? | - | -
Cc1cccc(CN2C(=O)c3ccccc3Sc3ccc(C(=O)NCc4cccs4)cc32)c1 | - | - | - | - | -
Cc1ccc2onc(CC(=O)Nc3cccc(C(F)(F)F)c3)c2c1 | - | - | - | - | -
O=C(CSc1ncnc2scc(-c3ccccc3)c12)N1CCN(Cc2ccc3c(c2)OCO3)CC1 | ? | - | - | - | 45µM[fluorescent]
CCOC(=O)c1c(S(=O)(=O)NCC(=O)Nc2ccc(F)cc2C)c(C)n(C)c1C | - | - | - | - | -
O=C(NNC(=S)NC(=O)c1sc2ccccc2c1Cl)c1ccc(Cl)cc1 | 14µM | - | - | - | -
CC(=O)Nc1cccc(Nc2nc(-c3ccccc3)nc3ccccc23)c1 | - | ? | ? | - | -
Oc1ccc(N=Cc2ccc(O)c(O)c2)cc1 | 3.2µM | ? | 8.9µM | - | -
CCN(CC)c1cccc(OC2=NS(=O)(=O)c3ccccc32)c1 | - | - | - | 39.8µM | 44.7µM[fluorescent]
Cc1ccccc1C(=O)N1CCN(c2ccc(NC(=O)c3ccc4c(c3)OCO4)cc2)CC1 | 13µM | ? | - | - | -
CCN1CCN(c2cc(C)c3cc(NC(=O)/C=C/c4ccc(OCCC(C)C)cc4)ccc3n2)CC1 | 7.08µM | ? | - | - | -
Nc1c(C(=O)Nc2ccc(Br)cc2)sc2nc(-c3ccco3)ccc12 | 5.01µM | ? | - | - | ?
CCCCN(C)CC(O)Cn1cc(/C=C/C(=O)c2ccc(OCC)cc2)c2ccccc21 (stereo not given) | 11.2µM | ? | - | - | -
Cc1cc(N=Nc2ccc(Cl)cc2)cc(CN2CCCC2)c1O | 28.2µM | ? | ? | - | -
C/C(=N/Nc1ccc(C(=O)O)cc1)c1ccc(O)c(O)c1O | 11µM | - | ? | - | -
CC(Oc1ccc(Cl)cc1Cl)c1nc(-c2ccc(NC(=O)c3ccncc3)cc2)no1 (stereo not given) | - | - | - | - | -
SMILES | Tau ThT inhib | Tau fluor cs | Tau fibril FP | TRb SRC2 PPI | TR SRC2 fluor cs
Oc1ccc(Br)cc1-c1cc(-c2ccc(Cl)cc2)n[nH]1 | ? | ? | ? | - | -
COc1ccc(C(=O)Nc2cccc(-c3nc4cccnc4s3)c2C)c(OC)c1 | ? | - | - | - | 100µM[quencher]
Cc1ccc(C2CC(=O)Nc3cc4c(cc32)OCCO4)cc1 (stereo not given) | - | - | - | - | 0.05µM[quencher]
CC(=O)c1ccc2c(c1)N(C)c1ccccc1S2 | 10µM | ? | - | - | -
CCOc1ccc(NS(=O)(=O)c2ccc3[nH]cc(C(=O)NCCc4ccccc4)c(=O)c3c2)cc1 | - | - | ? | - | -
COc1ccc(Cl)cc1NC(=O)CN1C(=O)CSc2ccc(S(=O)(=O)N3CCCC3)cc21 | - | - | - | - | -
COc1ccc(S(=O)(=O)Nc2cccc(-c3ccc(N4CCC(C)CC4)nn3)c2)cc1OC | - | ? | - | - | -
Cc1cc(C)c2c(=O)n(CC(=O)N3CCC(N4CCCCC4)CC3)sc2n1 | 25µM | ? | 25µM | - | -
